The text below walks through data of PubChem BioAssay (NCI).

Each structure is given as a SMILES string. Compounds without any hit were thinned out: in the full panel of roughly 83,000, 20% have a hit.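 Single-concentration screen, 48 h exposure, 96-well plates. Endpoint: percent growth. Below 10 = active.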 Values without a mark were called inactive. Active and inactive are the calls of the source.

Common to all, as to assay: NCI-60 one-dose screen, 48 h (100 = growth as untreated, 0 = no growth, -100 = all killed)
One test concerns HCT-15 colon. Particulars: 10 µM unless noted.
The subject of another test is HT29 colon. Particulars: 10 µM unless noted.
The test system of a further test is SNB-75 CNS. As to conditions: 10 µM unless noted.
A further test deals with SNB-19 CNS. Particulars: 10 µM unless noted.
Another test has as its system U251 CNS. Particulars: 10 µM unless noted.
The test system of another test is PC-3 prostate. Particulars: 10 µM unless noted.
The test system of another test is SK-MEL-5 melanoma. As to conditions: 10 µM unless noted.
For another test, the system named is UACC-62 melanoma. As to conditions: 10 µM unless noted.
The next test relates to LOX IMVI melanoma. Particulars: 10 µM unless noted.
Another test relates to SK-MEL-28 melanoma. As to conditions: 10 µM unless noted.
In the next test the test system is EKVX NSCLC. As to conditions: 10 µM unless noted.
Another test relates to SN12C renal. As to conditions: 10 µM unless noted.
The test system of a further test is UO-31 renal. Particulars: 10 µM unless noted.
For a further test, the system named is TK-10 renal. Particulars: 10 µM unless noted.
The test system of a further test is ACHN renal. As to conditions: 10 µM unless noted.
The test system of the next test is CAKI-1 renal. As to conditions: 10 µM.
The next test relates to CCRF-CEM leukemia. As to conditions: 10 µM unless noted.
The next test relates to MOLT-4 leukemia. Particulars: 10 µM unless noted.
Another test relates to A498 renal. Particulars: 10 µM unless noted.

For `CN1CCN(c2nc(-c3cnc4ccccc4n3)cc3ccccc23)CC1`, the growth is 7.27% (active) in the test on HCT-15 colon; 21.3% in the test on HT29 colon; 72.7% in the test on SNB-75 CNS; 81.1% with SNB-19 CNS; 68% with U251 CNS; 70.8% with PC-3 prostate. For the same compound, the growth with SK-MEL-5 melanoma is 66.4%; in the test on UACC-62 melanoma it was -7.14% (active); in the test on LOX IMVI melanoma, 20%; in the test with SK-MEL-28 melanoma, 30.9%; with EKVX NSCLC, 84.9%; in the test on SN12C renal, 72.6%. For the same compound, the growth in the test on UO-31 renal was 63.2%; with TK-10 renal, 99.9%; with ACHN renal it was 84%; in the test with CAKI-1 renal, 64.1%; in the test on CCRF-CEM leukemia it was 55.6%; in the test on MOLT-4 leukemia it was 54.9%.
On to `CN1CCN(Cc2ccc(NC(=O)c3cncc(C#Cc4cnc5ccc(NC6CCOCC6)nn45)c3)cc2C(F)(F)F)CC1`, for which the growth with HCT-15 colon was -48.4% (active); in the test on HT29 colon, 0.122% (active); in the test on SNB-75 CNS, -56.8% (active); in the test on SNB-19 CNS, -7.17% (active); in the test with U251 CNS, -96.7% (active); in the test with PC-3 prostate, -15.5% (active). The growth was -97.7% (active) in the test with SK-MEL-5 melanoma; -61.8% (active) with UACC-62 melanoma; -83.8% (active) in the test on LOX IMVI melanoma; -74.6% (active) in the test on SK-MEL-28 melanoma; -4.66% (active) in the test on EKVX NSCLC; 1.01% (active) with SN12C renal. The growth was -43.7% (active) in the test with UO-31 renal; -11.7% (active) in the test with TK-10 renal; -95.5% (active) in the test with ACHN renal; -46.9% (active) with CAKI-1 renal; 3.15% (active) in the test with CCRF-CEM leukemia; 5.18% (active) with MOLT-4 leukemia.
Turning to `O=C(/C=C/Nc1ccc(S(=O)(=O)O)cc1)c1ccc(F)cc1`, the growth was 96.4% in the test with HCT-15 colon; 103% with HT29 colon; 92.4% with SNB-75 CNS; 93.4% in the test with SNB-19 CNS; 98% in the test with U251 CNS; 96.1% in the test with PC-3 prostate. Moreover, the growth in the test on SK-MEL-5 melanoma was 99.2%; in the test on UACC-62 melanoma it was 93.5%; with LOX IMVI melanoma, 95.9%; in the test with SK-MEL-28 melanoma, 101%; in the test on EKVX NSCLC, 107%; in the test with SN12C renal, 105%. In addition, the growth is 91.8% in the test on UO-31 renal; 97.2% in the test on TK-10 renal; 101% in the test on ACHN renal; 90.4% in the test on CAKI-1 renal; 93% in the test with A498 renal; 98.5% in the test on CCRF-CEM leukemia. Also, the growth in the test on MOLT-4 leukemia is 102%.
Consider `NC(N)=NS(=O)(=O)c1ccc(N=NC2C(=O)NN(c3ccccc3)C2=O)cc1` (stereo unspecified), for which the growth in the test on HCT-15 colon is 101%; with HT29 colon, 112%; in the test with SNB-75 CNS, 84.1%; with SNB-19 CNS, 98.9%; with U251 CNS, 103%; in the test with PC-3 prostate it was 95.2%. The growth with SK-MEL-5 melanoma was 98.9%; with UACC-62 melanoma, 96.1%; with LOX IMVI melanoma, 96.6%; with SK-MEL-28 melanoma, 111%; in the test with EKVX NSCLC, 110%; with SN12C renal it was 101%. Further, the growth in the test on UO-31 renal was 82.9%; with TK-10 renal, 106%; in the test with ACHN renal, 95.9%; in the test on CAKI-1 renal it was 87.7%; with A498 renal it was 98.2%; in the test on MOLT-4 leukemia, 106%.
For `CC1CCc2c(sc3nc(SCC(=O)N/N=C/c4ccc(Cl)cc4)n(-c4ccccc4)c(=O)c23)C1` (stereo unspecified), the growth in the test on HCT-15 colon is 96.3%; in the test with HT29 colon it was 107%; in the test with SNB-75 CNS, 98.5%; in the test on SNB-19 CNS, 81.6%; in the test on U251 CNS, 93.9%; in the test with PC-3 prostate, 95.3%. In addition, the growth is 104% with SK-MEL-5 melanoma; 92.8% with UACC-62 melanoma; 84.1% with LOX IMVI melanoma; 102% with SK-MEL-28 melanoma; 103% with EKVX NSCLC; 95.6% in the test on SN12C renal. Further, the growth in the test on UO-31 renal was 94.2%; in the test on TK-10 renal it was 114%; in the test with ACHN renal it was 81.1%; in the test with CAKI-1 renal it was 75.1%; in the test with CCRF-CEM leukemia it was 109%; in the test on MOLT-4 leukemia, 110%.
Consider `CCc1ccc(NC(=O)N[C@@H](Cc2cccc(F)c2)C(=O)N[C@@H]2C(=O)N3CCC[C@H]3C(=O)N3CCCC[C@H]3C(=O)N[C@@H](C)C(=O)N3C[C@H](C)C[C@H]3C(=O)O[C@H]2C)c(F)c1`, for which the growth in the test on HCT-15 colon was 11.6%; in the test on HT29 colon, 20.1%; in the test with SNB-75 CNS, 20.8%; in the test with SNB-19 CNS it was 27.5%; in the test with U251 CNS it was 31.1%; with PC-3 prostate it was 15.1%. Also, the growth in the test with SK-MEL-5 melanoma was -20.9% (active); in the test on UACC-62 melanoma it was 21.1%; in the test on LOX IMVI melanoma it was 14.1%; in the test with SK-MEL-28 melanoma it was 36.1%; with EKVX NSCLC, 31.1%; in the test on SN12C renal, 21%. Besides, the growth with UO-31 renal is 26.3%; in the test with TK-10 renal, 50.3%; in the test with ACHN renal it was 27.4%; with CAKI-1 renal it was 17.8%; in the test with CCRF-CEM leukemia, 33.9%; in the test on MOLT-4 leukemia it was 32%.
Regarding `CCOC(=O)c1ccc(N/C=C/C(=O)c2ccccc2)cc1`, the growth was 86.2% in the test with HCT-15 colon; 103% in the test with HT29 colon; 97% in the test on SNB-75 CNS; 92.1% in the test with SNB-19 CNS; 99.7% in the test on U251 CNS; 95.7% with PC-3 prostate. The growth with SK-MEL-5 melanoma was 99.4%; with UACC-62 melanoma it was 87.5%; in the test with LOX IMVI melanoma, 96.3%; in the test on SK-MEL-28 melanoma, 97.2%; in the test on EKVX NSCLC it was 103%; in the test with SN12C renal, 99.7%. Besides, the growth was 99.1% with UO-31 renal; 89.8% in the test with TK-10 renal; 98.5% in the test with ACHN renal; 92.7% with CAKI-1 renal; 99.9% with A498 renal; 102% in the test on CCRF-CEM leukemia. Besides, the growth in the test with MOLT-4 leukemia was 97%.
`CN1CCN(c2nc(-c3csc(-c4ccncc4)n3)cc3ccccc23)CC1`: the growth is 17% in the test on HCT-15 colon; 26.5% with HT29 colon; 62.5% in the test with SNB-75 CNS; 77.6% in the test with SNB-19 CNS; 49.1% in the test on U251 CNS; 59.8% in the test on PC-3 prostate. Moreover, the growth was 70.4% with SK-MEL-5 melanoma; 26.6% in the test with UACC-62 melanoma; 11.4% with LOX IMVI melanoma; 28.8% in the test on SK-MEL-28 melanoma; 73.5% with EKVX NSCLC; 70.4% in the test with SN12C renal. Further, the growth in the test with UO-31 renal is 71.4%; in the test with TK-10 renal it was 75.9%; in the test with ACHN renal, 54.7%; in the test with CAKI-1 renal it was 58.7%; with CCRF-CEM leukemia, 26.5%; with MOLT-4 leukemia, 40.6%.
